A selection: hits, their analogues and other compounds. The true share with any hit is near 6%.
VDR inh: Inhibitors of the vitamin D receptor (VDR): qHTS | Vitamin D3 receptor (Homo sapiens), P11473 | VDR-SRC2-3 peptide fluorescence polarization, 2 h | Potency, µM, actives largely listed as inhibitors | 400,000 compounds, 0.93% hits
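Measured by FP: displacement of SRC2-3 coactivator peptide from VDR by library compounds, following a two-hour ambient incubation.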
Tau fibril FP: qHTS for Inhibitors of Tau Fibril Formation, Fluorescence Polarization | 280,000 compounds, 0.39% hits | K18 P301L tau heparin fibrillization, Alexa594 FP, 6 h | Potency, µM (titrated, usually from 57.7 µM), usual class: inhibitors | AID 1468, 2008 | Microtubule-associated protein tau (Homo sapiens), P10636; further: nearly all actives have a fitted effect of over 55% in size
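Compound effects on tau fibrillization are measured by Alexa 594 fluorescence polarization (ex 555, em 632 nm). K18 P301L tau is used at 15 uM with 0.24 uM labeled tracer, and 20 uM heparin induces aggregation over 6 hr at 37 C.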
PLK1 PBD inh: qHTS for Inhibitors of PLK1-PDB (polo-like kinase 1 - polo-box domain): Primary Screen; Serine/threonine-protein kinase PLK1 (Homo sapiens), P53350; Plk1 PBD binding of FITC phosphopeptide, fluorescence polarization; Potency, µM, most hits filed as inhibitors; 360,000 compounds, 2.8% hits; AID 720504, 2013; further: series mostly up to about 57 µM; nearly all actives have a fitted effect of over 65% in size
Target sequence (P53350 whole entry, looked up, the tested form may be a part): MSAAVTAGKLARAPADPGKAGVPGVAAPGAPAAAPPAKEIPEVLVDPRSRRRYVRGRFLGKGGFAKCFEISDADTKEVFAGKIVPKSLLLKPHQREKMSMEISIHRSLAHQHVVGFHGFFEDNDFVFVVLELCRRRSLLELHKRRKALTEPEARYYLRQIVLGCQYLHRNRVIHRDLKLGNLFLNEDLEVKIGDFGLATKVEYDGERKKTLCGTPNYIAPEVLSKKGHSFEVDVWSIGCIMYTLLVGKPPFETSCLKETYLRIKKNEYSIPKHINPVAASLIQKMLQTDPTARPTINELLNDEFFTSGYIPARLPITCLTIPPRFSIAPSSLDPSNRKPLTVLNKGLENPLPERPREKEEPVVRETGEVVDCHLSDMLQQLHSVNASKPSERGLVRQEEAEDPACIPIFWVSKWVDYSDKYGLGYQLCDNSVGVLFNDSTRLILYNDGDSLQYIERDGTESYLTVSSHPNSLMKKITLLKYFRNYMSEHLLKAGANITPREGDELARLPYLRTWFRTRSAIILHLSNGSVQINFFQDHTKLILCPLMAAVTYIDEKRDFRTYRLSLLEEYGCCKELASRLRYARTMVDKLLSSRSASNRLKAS
Sfp inh: qHTS Assay for Inhibitors of Bacillus subtilis Sfp phosphopantetheinyl transferase (PPTase) | Potency, µM, usual class: inhibitors | 4'-phosphopantetheinyl transferase ffp (Bacillus subtilis), Q9F4F7 | Biochemical Sfp PPTase activity, qHTS | 310,000 compounds, 3.5% hits;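 further: the enzyme is Sfp with the accession as filed and its product quenches rhodamine fluorescence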
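Buffer: 50 mM Hepes-Na pH 7.6, 10 mM MgCl2, 0.01% Nonidet P-40, 0.01% BSA. Enzyme 15 nM, pre-exposed to compound 15 min; substrates then added and fluorescence change tracked over 30 min.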
Tau fluor counter: Counterscreen qHTS for Inhibitors of Tau Fibril Formation, Fluorescence Polarization | tau K18 P301L Alexa594 fluorescence, heparin fibrillization | Potency, µM (highest dose often 57.7 µM) | 280,000 compounds, 0.93% hits | AID 1463, 2008; further: nearly all actives have a fitted effect of over 55% in size
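Human tau K18 P301L (15 uM unlabeled, 0.24 uM Alexa 594-labeled) in 100 mM sodium acetate pH 7 with 20 uM heparin, 6 hr at 37 C. ThT 30 uM added, 1 hr ambient; Alexa 594 FP and total fluorescence read at 555/632 nm.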
Tau fibril ThT: qHTS for Inhibitors of Tau Fibril Formation, Thioflavin T Binding. recombinant tau K18 P301L (four-repeat tau fragment), heparin-induced fibrillization, ThT fluorescence. Potency, µM (doses to about 57.4 µM), usual class: inhibitors. 270,000 compounds, 2.1% hits. AID 1460, 2008; further: nearly all actives have a fitted effect of over 55% in size
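Heparin-induced (20 uM) aggregation of recombinant human K18 P301L tau, 15 uM unlabeled with 0.24 uM labeled, pH 7 acetate buffer, 6 hr at 37 C with compound. Fibrils quantified by 30 uM ThT fluorescence after 1 hr ambient incubation.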
Of the large screens only hits and unclear results are named; the others gave an inactive call; [ ] = another dose, or the depositor's remark. The call rests on the fitted dose curve; in most records, active means well fitted curve in the direction sought with a large enough effect; inconclusive means small, poorly fitted or top-dose-only effect, or another doubt; inactive means no such curve, though single readings can be large; an effect the other way counts as inactive or inconclusive.

Brc1ccc(-c2nn3c(-c4ccco4)nnc3s2)o1	PLK1 PBD inh inconclusive, Sfp inh 20µM, Tau fibril ThT inconclusive
O=C(Cc1ccc([N+](=O)[O-])cc1)N1N=C(c2ccncc2)CC1(O)C(F)(F)F (stereo not given)	VDR inh inconclusive, PLK1 PBD inh 26.7µM
O=C(ONC1=NCCCCC1)c1cccc([N+](=O)[O-])c1	none
Cn1c2ccccc2c2ncn(Cc3ccco3)c(=O)c21	none
Cc1cccc(N2CCN(S(=O)(=O)c3cc(C(=O)Nc4ccc(Oc5ccccc5)cc4)ccc3F)CC2)c1C	Tau fibril FP 28.2µM (no result: PLK1 PBD inh, Sfp inh)
c1ccc(-n2c(SCc3ccncc3)nnc2-c2ccco2)cc1	Sfp inh 28.2µM
O=C(Nc1cccs1)Nc1c(F)c(F)c(F)c(F)c1F	Sfp inh 45µM
C=C1C(=O)[C@]23C[C@H]1CCC2[C@@]1(C)C(C[C@@H]3O)[C@](C)(C(=O)OC)CC[C@@H]1OC(C)=O (stereo not given in full)	PLK1 PBD inh 11µM (no result: VDR inh, Tau fibril FP, Sfp inh, Tau fluor counter, Tau fibril ThT)
CCN(CC)CCNC(=O)c1ccc(NC(=O)c2cn(-c3ccc(F)cc3)nc2-c2cccc(OC)c2)cc1	Sfp inh 50.1µM (no result: Tau fibril FP, Tau fluor counter, Tau fibril ThT)
CCOC(=O)COc1ccc2ccccc2c1/C=C/[N+](=O)[O-]	VDR inh 25µM, PLK1 PBD inh 6µM, Sfp inh 20µM, Tau fibril ThT inconclusive
COc1ccc(C(=O)NC(=S)SCC(=O)O)cc1	Tau fibril FP inconclusive, PLK1 PBD inh 19µM, Sfp inh 50µM, Tau fibril ThT inconclusive
COc1cccc(/C=C/C(=O)c2ccc3c(c2)OCO3)c1OC	none (no result: Tau fibril FP, Sfp inh, Tau fluor counter, Tau fibril ThT)
Cc1ccc(S(=O)(=O)N(C)C[C@@H]2Oc3ccc(NC(=O)CCC(F)(F)F)cc3CC(=O)N([C@@H](C)CO)C[C@@H]2C)cc1	none (no result: Tau fibril FP, Sfp inh, Tau fluor counter, Tau fibril ThT)
Cc1cccc2c1c(N=NC(N)=S)c(O)n2C1OC(CO)C(O)C(O)C1O (stereo not given)	Sfp inh 50µM (no result: Tau fibril FP, Tau fluor counter, Tau fibril ThT)
CCCC[C@H](NC(=O)[C@H](CC(C)C)NC(=O)[C@@H](Cc1c[nH]c2ccccc12)NC(=O)[C@H](Cc1ccccc1)NC(=O)[C@@H](Cc1c[nH]c2ccccc12)NC(=O)[C@H](CC(N)=O)NC(=O)[C@@H](Cc1c(Cl)cccc1Cl)NC(=O)[C@@H]1CCCN1C(=O)[C@H](Cc1ccccn1)NC(=O)[C@@H]1CCCN1C(=O)[C@H](N)CCCCNC(=O)c1cccnc1)C(N)=O	none (no result: Tau fibril FP, PLK1 PBD inh, Tau fluor counter, Tau fibril ThT)
CCC1=NN2C(=N)/C(=C\c3cccn3-c3ccc(C)cc3C)C(=O)N=C2S1	PLK1 PBD inh inconclusive, Tau fibril ThT inconclusive
CCOC(=O)NC(Nc1sc2c(c1C(N)=O)CCCC2)(C(=O)OCC)C(F)(F)F (stereo not given)	PLK1 PBD inh inconclusive, Sfp inh 35.5µM, Tau fibril ThT inconclusive
O=C(CC1SC(=O)N(c2ccccc2)C1=O)Nc1ccc(Cl)cc1 (stereo not given)	VDR inh 39.8µM, PLK1 PBD inh 10.6µM, Tau fibril ThT inconclusive
CC(=O)N1CCN(c2csc3ccc(Cl)cc3c2=O)CC1	Tau fibril ThT inconclusive (no result: PLK1 PBD inh, Sfp inh)
C(=C\c1ccccc1)/C=N/Nc1nc2ccccc2s1	Tau fluor counter 10µM[quencher], Tau fibril ThT inconclusive
Cc1[nH]c2ccccc2c1C(=O)CSc1ccc(Cl)cc1	VDR inh inconclusive, PLK1 PBD inh 11.9µM
COc1ccc(N2CCN(C3CCCN(C(=O)C4=C(C)OCCO4)C3)CC2)cc1 (stereo not given)	none (no result: Tau fibril FP, Tau fluor counter, Tau fibril ThT)
CC(C)N(C(=O)[C@H]1C[C@H](CC(=O)NCC23CC4CC(CC(C4)C2)C3)C(=O)N2CCc3c([nH]c4cc(CCC(=O)N(C)C)ccc34)[C@]12C)C(C)C	none (no result: Tau fibril FP, Sfp inh, Tau fluor counter, Tau fibril ThT)
CCOc1cc(/C=N/NC(N)=O)cc(Br)c1OCc1ccccc1F	Tau fibril FP inconclusive, Tau fluor counter inconclusive
CC(C)(C)OC(=O)N1CCC(c2cc(=O)n3[nH]cc(C(=O)NC4CCCC4)c3n2)CC1	none
O=[N+]([O-])c1ccccc1SNc1ccccc1	none (no result: VDR inh, Tau fibril FP, Sfp inh, Tau fluor counter, Tau fibril ThT)
Cc1c(Cl)cccc1NC(=O)c1ccc2c(c1)nnn2C1CCCC1	none (no result: PLK1 PBD inh, Sfp inh)
